The target in assay [1] is MAP/microtubule affinity-regulating kinase 3 (Homo sapiens) (UniProt P27448). The conditions noted are these: at 1 µM.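 Note: reported values are averaged percent inhibition of MARK3.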
In assay [2] the target is T1, MAP/microtubule affinity-regulating kinase 4 (Homo sapiens) (UniProt Q96L34).
T1 sequence (whole entry): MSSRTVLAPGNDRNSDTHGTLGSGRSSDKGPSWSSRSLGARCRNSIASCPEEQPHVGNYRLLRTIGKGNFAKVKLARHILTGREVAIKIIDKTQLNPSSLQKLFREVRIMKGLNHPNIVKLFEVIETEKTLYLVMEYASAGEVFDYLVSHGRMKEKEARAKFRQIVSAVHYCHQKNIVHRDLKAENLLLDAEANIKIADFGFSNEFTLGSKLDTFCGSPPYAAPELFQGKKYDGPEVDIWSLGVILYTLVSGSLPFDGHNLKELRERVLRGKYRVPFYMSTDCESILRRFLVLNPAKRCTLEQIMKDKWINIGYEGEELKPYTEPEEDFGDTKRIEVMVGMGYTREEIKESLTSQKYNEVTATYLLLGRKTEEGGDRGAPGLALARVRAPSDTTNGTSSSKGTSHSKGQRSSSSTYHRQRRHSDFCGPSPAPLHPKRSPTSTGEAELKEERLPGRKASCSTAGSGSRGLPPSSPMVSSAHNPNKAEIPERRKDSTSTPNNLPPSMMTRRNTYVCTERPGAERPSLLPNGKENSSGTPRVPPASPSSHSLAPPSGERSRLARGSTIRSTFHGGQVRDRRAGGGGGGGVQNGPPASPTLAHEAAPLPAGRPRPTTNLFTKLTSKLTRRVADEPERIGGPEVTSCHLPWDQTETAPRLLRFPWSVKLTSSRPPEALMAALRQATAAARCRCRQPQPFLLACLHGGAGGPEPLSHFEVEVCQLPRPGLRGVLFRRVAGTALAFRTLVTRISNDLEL
The conditions noted are these: at 0.1 µM.

The target in assay [3] is T1, MAP/microtubule affinity-regulating kinase 4 (Homo sapiens). The following applies: at 1 µM.
Assay [4] addresses Maternal embryonic leucine zipper kinase (Homo sapiens) (UniProt Q14680). The conditions noted are these: at 0.1 µM.
Assay [5] has the same target. The conditions noted are these: at 1 µM.
Assay [6] deals with MAP kinase-interacting serine/threonine-protein kinase 1 (Homo sapiens) (UniProt Q9BUB5). The following applies: at 0.1 µM.
For assay [7] the target is unchanged. The following applies: at 1 µM.
Assay [8] addresses MAP kinase-interacting serine/threonine-protein kinase 2 (Homo sapiens) (UniProt Q9HBH9). The following applies: at 0.1 µM.
For assay [9] the target is unchanged. The following applies: at 1 µM.
Assay [10] addresses Serine/threonine-protein kinase MARK2 (Homo sapiens) (UniProt Q7KZI7). The following applies: at 0.1 µM.

Chain of Serine/threonine-protein kinase MARK2 (Homo sapiens) (Q7KZI7 whole entry): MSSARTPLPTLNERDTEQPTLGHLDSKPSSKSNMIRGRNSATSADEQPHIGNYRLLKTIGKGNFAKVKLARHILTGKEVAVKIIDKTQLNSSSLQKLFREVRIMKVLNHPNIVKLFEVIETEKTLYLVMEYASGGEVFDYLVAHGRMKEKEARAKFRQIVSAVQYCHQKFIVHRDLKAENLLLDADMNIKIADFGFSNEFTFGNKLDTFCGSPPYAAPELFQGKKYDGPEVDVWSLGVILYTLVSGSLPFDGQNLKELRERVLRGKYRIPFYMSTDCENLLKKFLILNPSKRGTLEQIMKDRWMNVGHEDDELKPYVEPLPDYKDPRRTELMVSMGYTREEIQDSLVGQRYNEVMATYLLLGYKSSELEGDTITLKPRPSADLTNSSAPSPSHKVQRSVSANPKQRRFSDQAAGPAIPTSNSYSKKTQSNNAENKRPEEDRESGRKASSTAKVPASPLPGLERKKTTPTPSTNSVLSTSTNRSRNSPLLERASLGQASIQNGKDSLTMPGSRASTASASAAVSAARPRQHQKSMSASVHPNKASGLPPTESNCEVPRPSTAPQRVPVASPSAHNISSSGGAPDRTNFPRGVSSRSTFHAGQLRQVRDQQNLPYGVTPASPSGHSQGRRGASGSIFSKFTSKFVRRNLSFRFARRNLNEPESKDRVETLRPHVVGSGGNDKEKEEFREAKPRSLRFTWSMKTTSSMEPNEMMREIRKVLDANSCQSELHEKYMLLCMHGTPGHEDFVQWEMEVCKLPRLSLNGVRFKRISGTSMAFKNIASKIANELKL
Chain of MAP kinase-interacting serine/threonine-protein kinase 1 (Homo sapiens) (Q9BUB5 whole entry, looked up): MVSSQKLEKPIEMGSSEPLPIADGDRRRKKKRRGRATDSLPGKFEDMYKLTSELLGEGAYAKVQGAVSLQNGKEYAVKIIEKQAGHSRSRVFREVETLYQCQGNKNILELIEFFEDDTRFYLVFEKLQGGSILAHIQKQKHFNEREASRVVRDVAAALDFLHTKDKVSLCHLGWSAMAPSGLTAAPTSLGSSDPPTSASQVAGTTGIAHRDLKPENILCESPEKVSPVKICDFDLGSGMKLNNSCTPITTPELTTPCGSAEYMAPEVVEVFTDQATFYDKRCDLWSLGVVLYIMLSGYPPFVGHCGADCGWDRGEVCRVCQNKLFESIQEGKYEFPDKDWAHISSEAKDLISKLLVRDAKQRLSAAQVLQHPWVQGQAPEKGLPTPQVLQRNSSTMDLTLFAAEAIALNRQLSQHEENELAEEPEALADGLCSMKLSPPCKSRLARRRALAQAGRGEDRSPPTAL
Chain of MAP kinase-interacting serine/threonine-protein kinase 2 (Homo sapiens) (Q9HBH9 whole entry, looked up): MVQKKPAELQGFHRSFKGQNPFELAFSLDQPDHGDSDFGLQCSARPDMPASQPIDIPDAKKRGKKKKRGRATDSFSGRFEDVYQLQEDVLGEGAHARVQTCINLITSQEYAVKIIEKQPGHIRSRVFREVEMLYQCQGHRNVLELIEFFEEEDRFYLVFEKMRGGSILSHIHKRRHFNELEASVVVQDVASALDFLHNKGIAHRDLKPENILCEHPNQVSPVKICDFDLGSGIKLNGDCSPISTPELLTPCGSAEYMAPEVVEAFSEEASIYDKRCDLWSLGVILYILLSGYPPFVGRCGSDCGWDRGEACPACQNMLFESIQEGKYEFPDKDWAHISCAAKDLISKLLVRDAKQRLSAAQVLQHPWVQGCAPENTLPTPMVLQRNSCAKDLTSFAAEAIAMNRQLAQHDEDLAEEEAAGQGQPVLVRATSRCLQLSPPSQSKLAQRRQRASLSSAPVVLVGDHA
Chain of Maternal embryonic leucine zipper kinase (Homo sapiens) (Q14680 whole entry, looked up): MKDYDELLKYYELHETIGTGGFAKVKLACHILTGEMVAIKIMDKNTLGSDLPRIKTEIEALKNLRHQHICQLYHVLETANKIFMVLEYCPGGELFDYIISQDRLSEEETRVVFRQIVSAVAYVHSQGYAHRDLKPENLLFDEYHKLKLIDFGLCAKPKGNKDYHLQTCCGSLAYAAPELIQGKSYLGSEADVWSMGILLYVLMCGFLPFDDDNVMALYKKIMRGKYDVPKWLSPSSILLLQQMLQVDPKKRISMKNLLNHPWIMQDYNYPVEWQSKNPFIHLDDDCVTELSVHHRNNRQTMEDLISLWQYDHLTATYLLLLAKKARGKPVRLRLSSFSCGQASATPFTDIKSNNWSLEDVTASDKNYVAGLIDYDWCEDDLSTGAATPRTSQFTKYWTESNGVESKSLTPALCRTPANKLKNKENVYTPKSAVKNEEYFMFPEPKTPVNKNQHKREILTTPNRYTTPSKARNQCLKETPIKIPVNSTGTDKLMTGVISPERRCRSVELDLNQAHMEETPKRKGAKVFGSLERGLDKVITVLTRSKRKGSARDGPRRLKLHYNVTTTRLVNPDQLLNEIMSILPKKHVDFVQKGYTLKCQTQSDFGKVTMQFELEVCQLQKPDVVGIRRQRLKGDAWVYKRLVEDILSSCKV
Chain of MAP/microtubule affinity-regulating kinase 3 (Homo sapiens) (P27448 whole entry, looked up): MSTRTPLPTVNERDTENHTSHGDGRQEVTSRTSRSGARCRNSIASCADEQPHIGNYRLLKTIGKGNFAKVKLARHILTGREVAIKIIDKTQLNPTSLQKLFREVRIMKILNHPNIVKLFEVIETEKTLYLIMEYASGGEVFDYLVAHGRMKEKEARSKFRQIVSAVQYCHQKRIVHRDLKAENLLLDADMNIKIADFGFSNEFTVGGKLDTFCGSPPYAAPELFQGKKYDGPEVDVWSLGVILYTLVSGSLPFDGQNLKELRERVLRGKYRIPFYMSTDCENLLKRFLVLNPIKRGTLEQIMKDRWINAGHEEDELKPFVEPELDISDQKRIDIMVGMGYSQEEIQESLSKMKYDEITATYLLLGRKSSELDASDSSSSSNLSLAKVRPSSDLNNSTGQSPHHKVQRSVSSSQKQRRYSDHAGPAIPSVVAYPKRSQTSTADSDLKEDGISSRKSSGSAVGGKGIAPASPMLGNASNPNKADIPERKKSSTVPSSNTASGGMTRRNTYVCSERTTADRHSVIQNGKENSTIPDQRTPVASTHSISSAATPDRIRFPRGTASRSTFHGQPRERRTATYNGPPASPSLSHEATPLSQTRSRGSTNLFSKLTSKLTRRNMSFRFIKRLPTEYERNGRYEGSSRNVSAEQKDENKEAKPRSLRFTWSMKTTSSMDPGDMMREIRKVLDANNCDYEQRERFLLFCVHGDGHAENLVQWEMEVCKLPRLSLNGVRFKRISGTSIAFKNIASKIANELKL

Consider `OCc1ccc(-c2nc(-c3ccccn3)c(-c3ccc4c(c3)OCO4)[nH]2)cc1`, for which the inhibition was 4.42% in assay [1]; 1.75% in [2]; 2.19% in assay [3]; 6.02% in assay [4]; 4.4% in [5]; 2.65% in assay [6]. The inhibition in assay [7] came out at 2.54%; in assay [8], 0.41%; in [9], 0.09%; in assay [10] it was 1.8%.
Regarding `ON=C1CCc2cc(-c3nc(C4CCNCC4)[nH]c3-c3ccncc3)ccc21`, the inhibition in assay [1] was 3.01%; in [2], 0.47%; in assay [3], 1.99%; in [4], -0.02%; in assay [5], 1.75%; in [6], 0.86%. For the same compound, the inhibition was 3.6% in [7], 0.66% in [8], 0.78% in [9] and -1.2% in assay [10].
Consider `COc1cc(Nc2nccc(-c3cnn4ncccc34)n2)cc(OC)c1`, for which the inhibition in assay [1] came out at 34.1%; in assay [2], 3.44%; in assay [3] it was 22.1%; in assay [4], 7.1%; in assay [5], 43.9%; in [6], 1.97%. Besides, the inhibition in assay [7] was 10.2%; in assay [8] it was 3.13%; in [9], 17.2%; in assay [10], 2.81%.
`Cc1nc(-c2ccccc2)n2nc(NCCCN3CCOCC3)ncc12`: the inhibition in assay [1] is 4.15%; in [2], 1.2%; in assay [3], 2.72%; in [4], 1.4%; in [5], 1.29%; in assay [6], 2.43%. The inhibition is 4.9% in assay [7], 1.85% in assay [8], 3.34% in [9] and -0.89% in assay [10].
On to `c1ccc(Cc2nc3ccc(Nc4ncnc5ccccc45)cc3[nH]2)cc1`, for which the inhibition in [1] came to 3.72%; in assay [2] it was 0.9%; in [3], 2.17%; in [4], 0.16%; in assay [5] it was 7.57%; in assay [6] it was 2.13%. For the same compound, the inhibition in assay [7] was 5.06%; in assay [8], 1.25%; in assay [9] it was 5.19%; in assay [10], 0.28%.
Consider `CCn1c(-c2nonc2N)nc2c(C#CC(C)(C)O)nc(OCCNC)cc21`, for which the inhibition was found to be 11.6% in assay [1]; 2.05% in assay [2]; 7.52% in assay [3]; 17.5% in assay [4]; 81.1% in [5]; 1.63% in assay [6]. For the same compound, the inhibition in assay [7] was 3.44%; in assay [8], 0.5%; in [9] it was 1.12%; in [10] it was 1.74%.
Consider `Nc1nccc(-c2c(-c3ccc(F)cc3)nn3cc(C(F)(F)F)ccc23)n1`, for which the inhibition in assay [1] is -0.99%; in assay [2], -0.15%; in assay [3], -0.03%; in assay [4], 0.66%; in assay [5] it was -0.87%; in [6] it was 1.92%. Further, the inhibition in [7] is 3.98%; in assay [8], 0.49%; in [9] it was 2.23%; in assay [10], -2.12%.
Turning to `Cc1cc(O)cc(C)c1/C=C/c1cncc(C(=O)N(C)C)c1`, the inhibition was determined as 13.7% in [1]; 1.25% in assay [2]; 2.49% in assay [3]; 3.84% in [4]; 4.23% in assay [5]; 4.18% in [6]. Besides, the inhibition is 18% in [7], 2.2% in assay [8], 9.99% in [9] and -1.4% in [10].
As to `COc1cccc(-n2ncc3c(N/N=C/c4ccc(C)cc4)ncnc32)c1`, the inhibition in [1] stood at 6.9%; in assay [2], 2.42%; in assay [3] it was 5.11%; in [4], 5.47%; in assay [5] it was 12.6%; in assay [6], 4.37%. For the same compound, the inhibition in [7] was 9.69%; in assay [8] it was 3.79%; in assay [9] it was 11.2%; in assay [10] it was 2.05%.
Consider `CCn1c(-c2nonc2N)nc2ccc(F)cc21`, for which the inhibition in assay [1] is 3.73%; in assay [2], 2.45%; in assay [3], 1.33%; in assay [4] it was 1.93%; in [5], 8.51%; in assay [6], 3.42%. In addition, the inhibition was found to be 9.46% in assay [7], 2.9% in assay [8], 9.38% in assay [9] and 2.57% in assay [10].
On to `COc1cccc(-n2ncc3c(N/N=C/c4ccc(S(C)(=O)=O)cc4)ncnc32)c1`, for which the inhibition in assay [1] was 4.26%; in [2], 1.03%; in [3] it was 3.52%; in [4], 3.61%; in assay [5], 4.85%; in [6], 23.2%. Also, the inhibition in [7] worked out at 34.2%; in assay [8], 16.7%; in [9], 23.9%; in assay [10], 0.16%.
As for `Cc1ccc(O)cc1Nc1ccnc2ccc(S(C)(=O)=O)cc12`, the inhibition in assay [1] was found to be 4.85%; in assay [2] it was 2.23%; in [3] it was 1.71%; in assay [4], 4.23%; in assay [5], 9.23%; in assay [6] it was 3.85%. Besides, the inhibition in assay [7] was 12.2%; in [8], 1.97%; in assay [9], 9.18%; in assay [10], 2.65%.
Turning to `COC(=O)Nc1nc2cc(Oc3ccc(NC(=O)Nc4cccc(Br)c4)cc3)ccc2[nH]1`, the inhibition amounted to 1.7% in assay [1]; 0.25% in assay [2]; 1.17% in [3]; 2.93% in [4]; 4.7% in assay [5]; 4.77% in assay [6]. Also, the inhibition in [7] was 8.85%; in assay [8] it was 1.96%; in [9], 4.55%; in assay [10], -0.39%.
For `COc1cc2ncn(-c3cc(OCc4ccccc4S(C)(=O)=O)c(C#N)s3)c2cc1OC`, the inhibition amounted to 88.3% in assay [1]; 34.9% in assay [2]; 76.6% in assay [3]; 1.64% in assay [4]; 8.3% in [5]; 11.7% in assay [6]. Further, the inhibition is 47.7% in assay [7], 41.8% in assay [8], 76.8% in [9] and 25.9% in assay [10].
In the case of `NS(=O)(=O)c1ccc(N/N=C2\C(=O)Nc3ccc(Cl)cc32)cc1`, the inhibition in assay [1] amounted to 13.2%; in assay [2], 2.09%; in assay [3], 11.2%; in [4], 3.75%; in [5], 8.5%; in assay [6], 2.08%. The inhibition is 10.1% in assay [7], 1.59% in [8], 5.65% in [9] and 0.41% in assay [10].
On to `COc1cccc(-n2nc(C)c3c(N/N=C(\C)c4ccncc4)ncnc32)c1`, for which the inhibition was 0.26% in [1]; -0.19% in assay [2]; -0.43% in assay [3]; -0.32% in assay [4]; 1.96% in [5]; 0.47% in [6]. Besides, the inhibition in assay [7] is 1.1%; in assay [8], -0.51%; in assay [9], 0.76%; in [10] it was -0.2%.
As for `Cc1ccc2c(c1)/C(=N/Nc1ccc(S(N)(=O)=O)cc1)C(=O)N2`, the inhibition in assay [1] was 3.82%; in assay [2], 1.51%; in assay [3], 7.46%; in [4], -0.41%; in assay [5], 6.27%; in assay [6] it was 0.02%. The inhibition in assay [7] was 0.54%; in assay [8] it was -0.44%; in [9] it was 0%; in [10] it was -0.42%.

Source of the values: ChEMBL document CHEMBL1961873, “Compounds: GSK PKIS; Assays: Nanosyn kinase panel” (2012).
